Experimental data published in PubChem BioAssay AID504339 (National Center for Advancing Translational Sciences (NCATS), 2011).
Hit rate of the full screen: of about 390,000 compounds, about 17,000 (4.4%) were called active. A call without a number means that no potency is given here. Inconclusive results (about 8%) are left out. Calls follow the shape of the dose curve; as a rule, active = well fitted inhibition curve with a large enough effect; inconclusive = small, poorly fitted or top-dose-only effect; inactive = no such curve, though single readings can be large or run the other way. This excerpt belongs to a sample that is enriched for actives.

target: Lysine-specific demethylase 4A (Homo sapiens) (UniProt O75164); assay: qHTS Assay for Inhibitors of JMJD2A-Tudor Domain; settings: AlphaScreen JMJD2A-Tudor / H3K4me3 peptide binding; series mostly up to 114 µM; also: nearly all actives have a fitted effect of over 50% in size
Potency is read from the fitted curve at half-maximal effect.

Sequence of Lysine-specific demethylase 4A (Homo sapiens) (O75164 whole entry, looked up, the tested form may be a part): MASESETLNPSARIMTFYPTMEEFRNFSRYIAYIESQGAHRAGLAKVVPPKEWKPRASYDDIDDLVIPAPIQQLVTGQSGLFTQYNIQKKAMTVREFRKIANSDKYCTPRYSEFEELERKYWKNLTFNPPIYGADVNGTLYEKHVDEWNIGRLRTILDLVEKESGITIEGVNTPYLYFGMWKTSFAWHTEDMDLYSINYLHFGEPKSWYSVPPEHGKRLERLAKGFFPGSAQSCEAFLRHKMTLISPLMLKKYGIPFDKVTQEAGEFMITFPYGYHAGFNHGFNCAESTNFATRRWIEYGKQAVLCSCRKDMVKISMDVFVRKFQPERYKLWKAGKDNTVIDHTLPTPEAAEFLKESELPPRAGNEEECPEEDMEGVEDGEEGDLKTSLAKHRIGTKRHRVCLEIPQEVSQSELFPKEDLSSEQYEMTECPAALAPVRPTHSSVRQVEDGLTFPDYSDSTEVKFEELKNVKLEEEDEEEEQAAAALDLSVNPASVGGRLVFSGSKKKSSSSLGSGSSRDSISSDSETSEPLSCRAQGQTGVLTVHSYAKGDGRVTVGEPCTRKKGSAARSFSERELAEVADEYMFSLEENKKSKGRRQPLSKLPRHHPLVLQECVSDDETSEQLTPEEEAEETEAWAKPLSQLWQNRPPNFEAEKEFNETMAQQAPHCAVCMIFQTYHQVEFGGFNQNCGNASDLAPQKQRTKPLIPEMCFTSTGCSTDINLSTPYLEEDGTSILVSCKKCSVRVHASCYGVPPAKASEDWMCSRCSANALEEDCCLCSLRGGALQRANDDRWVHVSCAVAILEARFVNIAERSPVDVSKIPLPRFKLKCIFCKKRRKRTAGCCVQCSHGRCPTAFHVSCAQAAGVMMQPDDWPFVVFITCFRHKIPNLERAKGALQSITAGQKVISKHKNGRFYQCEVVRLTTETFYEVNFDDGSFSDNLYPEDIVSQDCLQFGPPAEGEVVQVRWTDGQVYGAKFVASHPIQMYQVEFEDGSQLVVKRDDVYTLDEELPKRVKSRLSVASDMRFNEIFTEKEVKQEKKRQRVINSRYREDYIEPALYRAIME

| Compound | Potency |
| --- | --- |
| Cc1cccc(C)c1NC(=S)N1CCCCCC1 | inactive |
| O=C1C=CC(=O)N1c1ccc(N2CCCCC2)cc1 | 20 µM (active) |
| C#CCOCCOCCOCCNc1nc(N2CCN(C(=O)CCCCCCCCCCNC(=O)[C@H]([C@@H](C)CC)n3cc(CCCCN=C(N)N)nn3)CC2)nc(N2CCN(C(=O)CCCCCCCCCCNC(=O)[C@H](CO)n3cc(CCCSC)nn3)CC2)n1 | 20 µM (active) |
| CN(Cc1cncn1C)c1ncnc2ccc(-c3ccc4c(c3)OCO4)cc12 | inactive |
| Cc1ccc(CCNC(=O)c2ccc(CNS(=O)(=O)c3ccc(C)cc3)cc2)cc1 | inactive |
| COc1cc(Nc2nc(-c3ccc(OC)c(OC)c3)nc3ccccc23)cc(OC)c1 | inactive |
| CC1CCCN(S(=O)(=O)c2ccc3[nH]c(=O)cc(C(=O)NCCc4ccc(Cl)cc4)c3c2)C1 (stereo not drawn) | inactive |
| CCOC(=O)N1CCC(NC(=O)c2cnn(-c3cccc(C)c3)c2C2CCN(C(=O)OC(C)(C)C)CC2)CC1 | inactive |
| Cc1ccc(S(=O)(=O)N2CCOCC2)cc1C(=O)Nc1ccccc1N1CCCC1 | inactive |
| O=C(CNCCC1=CCCCC1)Nc1ccccc1N1CCCCCC1 | 56.2 µM (active) |
| COc1cccc(C(=O)N(Cc2cccc(Cl)c2)Cc2ccco2)c1 | inactive |
| COc1ccc(C(=O)c2oc3ccccc3c2NC(=O)COc2cccc(C)c2)cc1 | inactive |
| CC(=O)Nc1ccc(NC(=O)C2CCCN(S(=O)(=O)c3ccc4c(c3)CCCC(=O)N4)C2)cc1 (stereo not drawn) | inactive |
| COc1cc(OC)c(NC(=O)c2nc(-c3ccncc3)no2)cc1Cl | inactive |
| Cc1ccc(S(=O)(=O)N2CCN(C)CC2)cc1 | inactive |
| Cc1ccc(OCC(O)CN2CCN(CC(O)COc3ccc(C)cc3Cl)CC2)c(Cl)c1 (stereo not drawn) | inactive |
| O=c1cc(CCl)nc2scc(-c3ccccc3)n12 | inactive |
| CCOC(=O)c1c(C)oc2nc(C)nc(Nc3ccc(CC)cc3)c12 | inactive |
| Cc1nn(Cc2ccc(F)cc2)c(C)c1NC(=O)c1cc(CC(C)C)on1 | inactive |
| COc1ccc(OC)c(NC(=O)CSC2=Nc3ccccc3C3=NC(CC(=O)NCCc4ccccc4)C(=O)N23)c1 (stereo not drawn) | inactive |
| C/C(=N/NC(=O)CC(=O)N/N=C(\C)c1ccc([N+](=O)[O-])cc1)c1ccc([N+](=O)[O-])cc1 | inactive |
| COc1ccc(C2=CC(c3ccccc3Cl)n3nc(-c4ccc(Cl)cc4)nc3N2)cc1 (stereo not drawn) | inactive |
| COc1cc(/C=N/NC(=S)Nc2cccnc2)cc(OC)c1O | inactive |
| C#CCNc1ccc(C(=O)OCC)cc1 | inactive |

| Compound | Potency |
| --- | --- |
| CCN1/C(=C/c2ccc3ccc(C)cc3[n+]2CC)Sc2ccccc21 | 89.1 µM (active) |
| CC(C)C(=O)Nc1nc2c(s1)CC(C(C)(C)C)CC2 (stereo not drawn) | inactive |
| O=C(CCS(=O)(=O)c1cc(Br)cc2c1N(C(=O)C1CC1)CC2)Nc1ccc(C(F)(F)F)cc1 | inactive |
| CC(=O)c1ccc(N2CCN(c3nc4c(S(=O)(=O)c5ccccc5)nnn4c4ccc(Cl)cc34)CC2)cc1 | inactive |
| CCc1nnc(NC(=O)C2CC(=O)N(c3ccc4c(c3)OCCO4)C2)s1 (stereo not drawn) | 25.1 µM (active) |
| CC(=O)N1CCN(c2ccc(NCc3ccc(C(C)C)cc3)cc2)CC1 | 44.7 µM (active) |
| O=C(c1ccc2c(c1)N(Cc1ccccc1F)C(=O)c1ccccc1S2(=O)=O)N1CCOCC1 | inactive |
| Cc1c(NC(=S)Nc2ccccc2)c(=O)n(-c2ccccc2)n1C | inactive |
| Cc1ccc(Nc2c(-c3ccc(C)s3)nc3ccccn23)cc1 | inactive |
| O=C(CN1CCN(C(=O)c2ccco2)CC1)Nc1ccc(Cl)c(C(F)(F)F)c1 | inactive |
| COc1ccccc1C(=O)N/C(=C/c1ccc2c(c1)OCO2)C(=O)Nc1cccc(C(=O)O)c1 | inactive |
| COc1ccccc1N1CCN(c2nc(C)cc(=O)[nH]2)CC1 | inactive |
| C[C@@H]1O[C@@H](OC[C@H]2O[C@@H](Oc3c(-c4ccc(O)cc4)oc4cc(O)cc(O)c4c3=O)[C@H](O)[C@@H](O)[C@@H]2O)[C@H](O)[C@H](O)[C@H]1O | inactive |
| S=c1[nH]nc2c3c4c(sc3ncn12)CCCC4 | 22.4 µM (active) |
| Cc1cc(C(=O)OCC(=O)Nc2nccs2)c2ccccc2n1 | 20 µM (active) |
| Cc1ccc(CCNC(=O)c2ccc(CS(=O)(=O)Cc3cccc(C)c3)o2)cc1 | inactive |
| COc1ccc(CNC(=O)CCc2c(C)nn(-c3ccc(N4CCCC4)nn3)c2C)cc1 | inactive |
| Cc1c(N=Nc2ccc(N(C)C)cc2)c(=O)n(-c2ccccc2)n1C | inactive |
| Cc1ccc(C)c(N2CCN(C(c3ccccc3)c3nnc(-c4ccccc4)o3)CC2)c1 (stereo not drawn) | inactive |
| COc1ccc(C)cc1-n1nnnc1SCc1nc2ccccc2c(=O)[nH]1 | inactive |
| O=[N+]([O-])c1ccccc1/C=N/n1c(COc2ccccc2)n[nH]c1=S | 50.1 µM (active) |
| Cn1c(SCc2c(F)cccc2Cl)nnc1-c1cnccn1 | 79.4 µM (active) |
| CCn1c(=O)cc(OCC(=O)Nc2cc(Cl)c(OC)cc2OC)c2ccccc21 | inactive |
| Cc1cccc(C(CC(=O)NCC2(c3ccccc3)CCCC2)c2ccccc2)c1O (stereo not drawn) | inactive |
